High-throughput results from PubChem BioAssay.
Rows were chosen to be rich in hits. Some 6.8% of all compounds tested hit in one or more screens of this group.
C diff growth: blocks growth of Clostridium difficile. hit rate 0.25% among 86,000. Clostridium difficile clinical isolate growth, OD600, 24 h; stronger effect = lower value. AID 1259249. growth activity, negative = inhibition, % at 16 µg/mL (by protocol);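 active means mean growth activity at or below -80% and every replicate also at or below -80%; inconclusive means mean at or below -80% but some replicate above -80%; inactive means mean growth activity above -80%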;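 further: 0% = DMSO wells and -100% = levofloxacin 16 µg/mL wells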
Pf Dd2 inh: inhibitors of Plasmodium falciparum Dd2 growth | P. falciparum Dd2 growth, SYBR Green, 72 h; stronger effect = lower value | activity change, % at 10 µM | hit rate 2.3% among 94,000 | AID 1159554; in the data active means activity change below about -80%; inconclusive means no clear call, values can overlap the other calls
T cruzi growth-1: T. cruzi proliferation inhibition; inhibition, % at 8.34 µM; hit rate 5.9% among 77,000; AID 624255; T. cruzi beta-gal in NIH3T3, GalScreen luminescence, 90 h;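 active means mean inhibition above about 93%, with at least 55% of replicates each passing it, limit read from the data, passing the limit was not always enough; inconclusive means only one of those two conditions holds; inactive means neither condition holds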
T cruzi growth-2: Trypanosoma cruzi proliferation inhibition. shares compounds with T cruzi growth-1. T. cruzi beta-gal in NIH3T3, GalScreen luminescence, 90 h. inhibition, % at 8.35 µM. hit rate 72% among 5,600. AID 651739;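 active means mean replicate inhibition above about 95% and at least 55% of replicates individually reaching it, limit read from the data; inconclusive means only one of the two criteria is met; inactive means neither criterion is met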
T cruzi growth-3: inhibitors of T. cruzi proliferation; shares compounds with T cruzi growth-1; hit rate 21% among 5,600; T. cruzi beta-gal in NIH3T3, GalScreen luminescence, 90 h; inhibition, % at 2.09 µM;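 active means mean inhibition above about 95%, with at least 55% of replicates also reaching it, limit read from the data; inconclusive means meets just one of the two conditions; inactive means meets neither condition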;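 further: plate controls were neutral control median for no effect and positive control median for full effect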
3T3 cytotox: NIH/3T3 (mouse) viability loss. shares compounds with T cruzi growth-1. NIH/3T3 viability, CellTiter-Glo ATP luminescence, 90 h. cytotoxicity (signal decrease), % at 8.35 µM. hit rate 14% among 5,600;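 active means mean signal decrease across replicates above about 35% based on untreated-well scatter, with enough replicates individually passing, limit read from the data; inconclusive means no rule stated though some were filed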;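 further: 0% = median of neutral control wells and 100% = median of positive control wells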
NIH3T3 tox 2: NIH/3T3 (mouse) viability loss | inhibition, % at 24.9 µM | shares compounds with T cruzi growth-1 | NIH/3T3 viability, CellTiter-Glo ATP luminescence, 90 h | AID 651744 | hit rate 56% among 5,600;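 active means mean loss of cell viability signal at or above a set limit, and enough replicates individually reaching it; inconclusive means meets only the mean limit or only the replicate share; inactive means meets neither condition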;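 further: 0% = median of neutral control wells and 100% = median of positive control wells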
Numbers without * were called inactive; ? = inconclusive; nt = no result given.

SMILES	C diff growth	Pf Dd2 inh	T cruzi growth-1	T cruzi growth-2	T cruzi growth-3	3T3 cytotox	NIH3T3 tox 2
CC(C)CC#Cc1cnc2c(c1)C(=O)N([C@@H](C)CO)C[C@@H](C)[C@H](CN(C)Cc1ccc(F)cc1)O2	6	-51	?	104*	32	25	105*
C[C@@H]1CN([C@@H](C)CO)C(=O)c2cccc(NC(=O)NC3CCCCC3)c2O[C@@H]1CN(C)Cc1ccc(Oc2ccccc2)cc1	17	-65	74	nt	nt	nt	nt
CCCN(C)C[C@H]1Oc2cc(C#Cc3ccncc3)ccc2S(=O)(=O)N([C@H](C)CO)C[C@H]1C	2	-71	nt	nt	nt	nt	nt
C[C@@H]1CCCCO[C@@H](CN(C)CC2CCCCC2)[C@H](C)CN([C@@H](C)CO)C(=O)c2cc(NS(=O)(=O)c3ccc(F)cc3)ccc2O1	19	-36	67	nt	nt	nt	nt
C[C@@H]1CN([C@H](C)CO)C(=O)c2cc(/C=C/c3ccccc3)cnc2O[C@H]1CN(C)C	-12	25	nt	nt	nt	nt	nt
C[C@@H]1CN([C@H](C)CO)S(=O)(=O)c2ccc(C#Cc3cccnc3)cc2O[C@@H]1CN(C)C(=O)Nc1ccc2c(c1)OCO2	-10	-63	?	77	62	18	40*
C[C@@H]1CN([C@H](C)CO)C(=O)c2c(c3ccccc3n2C)-c2ccccc2CO[C@@H]1CN(C)S(=O)(=O)c1ccsc1	-3	-5	52	nt	nt	nt	nt
COc1ccc2c3c(n(C)c2c1)[C@@H](CO)N(C(=O)C1CCC1)CC31CCN(Cc2cccc(F)c2)CC1	-3	-72	nt	nt	nt	nt	nt
COCC#Cc1cnc2c(c1)C(=O)N([C@H](C)CO)C[C@@H](C)[C@@H](CN(C)Cc1ccc(-c3ccccc3)cc1)O2	3	-38	84	nt	nt	nt	nt
O=C(C[C@H]1CC[C@H]2[C@@H](COC[C@H](O)CN2C(=O)c2cccnc2)O1)NCc1ccc(-c2ccccc2)cc1	nt	2	15	nt	nt	nt	nt
C[C@@H]1CCCCO[C@H](CN(C)Cc2ccc(Cl)c(Cl)c2)[C@@H](C)CN([C@H](C)CO)C(=O)c2cc(NC(=O)Nc3ccc4c(c3)OCO4)ccc2O1	-2	8	103*	107*	105*	25	13
COc1cccc(S(=O)(=O)N(C)C[C@@H]2Oc3ncc(C#CCC(C)C)cc3C(=O)N([C@@H](C)CO)C[C@H]2C)c1	1	-54	111*	107*	85	-1	77*
C[C@H]1CCCCO[C@H](CN(C)C(=O)Nc2ccccc2)[C@@H](C)CN([C@@H](C)CO)C(=O)c2cc(NS(=O)(=O)c3ccccc3)ccc2O1	nt	-31	nt	nt	nt	nt	nt
C[C@H]1CN([C@@H](C)CO)C(=O)c2cccc(NC(=O)c3nc4ccccc4s3)c2O[C@H]1CN(C)C(=O)Nc1ccc(C(F)(F)F)cc1	3	-73	74	nt	nt	nt	nt
COc1ccccc1NC(=O)N[C@@H]1CC[C@H](CC(=O)N[C@H](C)c2ccccc2)O[C@@H]1CO	nt	0	12	nt	nt	nt	nt
O=C(C[C@@H]1CC[C@@H]2[C@H](COC[C@H](O)CN2Cc2ccncc2)O1)NCc1ccccc1Cl	11	16	nt	nt	nt	nt	nt
CO[C@@H]1CN(C)C(=O)c2cc(NC(=O)Nc3ccc(Cl)cc3)ccc2OC[C@@H](C)NC[C@@H]1C	-2	-1	-25	nt	nt	nt	nt
CCS(=O)(=O)N1CCC2(CC1)CN(C(=O)Nc1cccc(F)c1)[C@@H](CO)c1c2c2ccc(OC)cc2n1C	8	-71	nt	nt	nt	nt	nt
C[C@H](CO)N1C[C@H](C)[C@H](CN(C)Cc2ccc(C(=O)Nc3ccccc3N)cc2)Oc2c(NC(=O)c3nc4ccccc4s3)cccc2C1=O	nt	-93*	?	102*	105*	23	64*
CNC[C@@H]1OCCCC[C@@H](C)Oc2ccc(NC(=O)Nc3ccc(C(F)(F)F)cc3)cc2C(=O)N([C@@H](C)CO)C[C@H]1C	13	-10	?	15	12	17	1
O=C(C[C@@H]1CC[C@@H]2[C@H](COC[C@H](O)CN2Cc2ccc(Oc3ccccc3)cc2)O1)Nc1nccs1	42	-2	133*	100*	0	-25	11
